Most compounds without a hit are left out; they make up all but 4.1% or so of the library.
hcDAF12 agonist = activates DAF-12 receptor from parasite H. contortus | hit rate 1.4% among 370,000 | HEK293 hcDAF-12 lit1-tk-luc reporter, luminescence; 0% DMSO, 100% Δ7-dafachronic acid | activation, % at 6.8 µM;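 active = activation above the mean of all tested compounds plus 3 SD, cut at about 5.5% in these data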;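 note: 100% = response to 3 µM Δ7-dafachronic acid high control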
ssDAF-12 act = S. stercoralis DAF-12 activation, primary screen | AID 652126 | hit rate 1% among 370,000 | HEK293 ssDAF-12/GRIP1 lit1-tk-luc reporter, luminescence; % of 3 µM dafachronic acid response | activation, % at 6.8 µM;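 active = activation above the mean over all tested compounds plus 3 SD, cut at about 0.9% in these data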;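 note: 0% = DMSO-only wells and 100% = 3 µM delta7-dafachronic acid wells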
DAX1 inh-1 = NR0B1 (DAX1) inhibition | P51843 | inhibition, % at 6.75 µM | hit rate 0.99% among 340,000 | HEK293 Gal4-DAX1 luciferase reporter, luminescence | AID 504766;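 active = inhibition above the mean over all tested compounds plus 3 SD, cut at about 4.2% in these data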;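 note: 0% = DAX1-transfected cells with DMSO and 100% = empty-vector control cells with DMSO; inhibition shows as a rise in luminescence from relieved DAX1 repression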
Target sequence (P51843 207-470 limits assumed): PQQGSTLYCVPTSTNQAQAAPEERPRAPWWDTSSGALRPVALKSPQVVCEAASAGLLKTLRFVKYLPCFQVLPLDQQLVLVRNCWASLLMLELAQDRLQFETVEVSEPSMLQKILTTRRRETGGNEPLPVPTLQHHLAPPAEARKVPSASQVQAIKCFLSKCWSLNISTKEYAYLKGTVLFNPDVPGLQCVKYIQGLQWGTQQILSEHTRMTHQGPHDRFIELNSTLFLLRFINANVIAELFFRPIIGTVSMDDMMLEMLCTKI
hgDAF-12 ag = hgDAF-12 agonism, primary luciferase screen. hit rate 1.8% among 370,000. activation, % at 6.8 µM. HEK293 GAL4-hgDAF12 UAS-luciferase reporter, agonist luminescence; normalized to butyrate control;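 active = activation above a cutoff set at the mean of all screened compounds plus 3 SD, cut at about 10% in these data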;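 note: 0% = DMSO wells and 100% = sodium butyrate wells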
DAX1 inh-2 = inhibitors of DAX1 repression of SF-1 activated StAR promoter | inhibition, % at 6.8 µM | hit rate 1.1% among 370,000 | HEK293T StAR-luciferase reporter, SF-1/DAX-1 repression relief | AID 652010;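 active = inhibition above the mean over all tested compounds plus 3 SD, cut at about 3.6% in these data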;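 note: 0% = DAX-1 cells with DMSO and 100% = cells lacking DAX-1 with DMSO; higher inhibition means more luminescence from relief of DAX-1 repression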
DAX1 conf = confirmation of human DAX1 (NR0B1) inhibitors; shares compounds with DAX1 inh-2; HEK293T StAR-promoter luciferase reporter, SF-1/DAX-1 repression; inhibition, % at 6.8 µM; hit rate 87% among 2,400; AID 652134;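 active = inhibition above the average of every tested compound plus 3 SD, cut at about 3.8% in these data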;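 note: 0% = DAX-1 cells with DMSO and 100% = no DAX-1 control cells with DMSO; active compounds raise luminescence by relieving repression of the StAR reporter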
SF1 AF2mut Luc = nonselective inhibitor or artifact in SF-1 mutant DAX1 counter-screen | shares compounds with DAX1 inh-2 | HEK293 StAR-luciferase, SF-1 AF2 mutant, luminescence | inhibition, % at 6.8 µM | hit rate 78% among 2,400 | AID 652136;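 active = inhibition above the mean of all tested compounds plus 3 SD, cut at about 3% in these data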;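 note: 0% = DAX-1 transfected cells with DMSO and 100% = cells without DAX-1 with DMSO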
An asterisk follows results filed as active; / = no result shown.

SMILES | hcDAF12 agonist | ssDAF-12 act | DAX1 inh-1 | hgDAF-12 ag | DAX1 inh-2 | DAX1 conf | SF1 AF2mut Luc
CNc1cc(-c2ccc(CC#N)cc2)ncn1 | 3 | -1 | / | 8 | 4.5* | 6.8* | 5.5*
Cc1ccnc(NC(=O)c2cccc(OC(F)F)c2)n1 | 2 | 0 | -1 | 4 | 0 | / | /
COc1cccc(C(=O)O/N=C(\N)c2ccc([N+](=O)[O-])cc2)c1 | -2 | -1 | -1 | -2 | 0 | / | /
C/C(=N\NC(=O)c1nn(C)c(C)c1Br)c1ccc(NC(=O)C2CCCC2)cc1 | 4 | 0 | 2 | 12* | 8.9* | 2 | -1
CCOC(=O)C(NC(=O)Nc1ccc(Cl)cn1)(Oc1ccc(F)cc1)C(F)(F)F (stereo unspecified) | 4 | 0 | 1 | 7 | 4.8* | 4.0* | 3.2*
CCCCN(CC)C(=O)c1cc2cc3ccc(OC)cc3nc2o1 | -2 | -1 | 0 | 6 | 0 | / | /
Cc1ccc(NC(=O)CSCC(=O)N2CCN(c3cccc(C(F)(F)F)c3)CC2)cc1 | 1 | -1 | 0 | 0 | 2 | / | /
O=C(/C=C/c1cccs1)Nc1scc(-c2ccccc2)c1C(=O)O | 3 | 0 | 0 | 13* | 4.7* | 7.3* | 3.6*
CCc1ccc(CNc2ccc3c(c2)ncn3C)cc1 | 5 | 0 | 1 | 7 | 4.6* | 7.9* | 6.9*
N/C(=N\OC(=O)c1ccoc1)c1ccc(Br)cc1 | 3 | 0 | 2 | 8 | 9.5* | 11* | 6.9*
CCCC(=O)Nc1cccc(-c2nc3ccccc3o2)c1 | -1 | -1 | 0 | 0 | 0 | / | /
O=C(COC(=O)/C=C/c1ccccc1)Nc1cccnc1Cl | 0 | -1 | 0 | 2 | -3 | / | /
COc1ccc(NC(=O)C/C(C)=N/NC(=O)c2cnccn2)c(OC)c1 | -2 | 0 | 1 | 3 | 1 | / | /
CC(C)NC(=O)N(C)C[C@@H]1Oc2ncc(-c3cccc(C#N)c3)cc2C(=O)N([C@H](C)CO)C[C@@H]1C | -1 | -1 | 3 | 5 | 0 | / | /
CCOc1ccccc1N(C(=O)Nc1ccc(Cl)cc1)C1=NCCS1 | 5 | -1 | -1 | 2 | 1 | / | /
COc1ccc(C(CNC(=O)c2cccc(S(=O)(=O)Nc3ccccc3OC)c2)N2CCCC2)cc1 (stereo unspecified) | -1 | -1 | 1 | 0 | 5.7* | 6.3* | 3.4*
CCCn1cnc2cc(NCc3ccccn3)ccc21 | 2 | 0 | 2 | 10 | 5.0* | 3.8* | 2
CCCCCCCCN1C(=O)[C@@H](CC(=O)NCCCC)C[C@@]2(C(=O)OC)C1=C[C@H](COCc1ccccc1)O[C@@H]2C | -1 | -1 | / | 0 | -1 | / | /
O=C(C=Cc1ccccc1)N1CCCCC1 | 3 | 0 | 2 | 5 | 5.2* | 6.2* | 4.7*
Cc1cccc2nc(COc3ccc4ccccc4c3Br)cn12 | 6.0* | 0 | 6.5* | 10 | 4.8* | 12* | 7.3*
CC(C)(C)c1cc(NC(=O)c2cccs2)no1 | 4 | 1 | 0 | 11* | 11* | 12* | 7.2*
CC(/C=N/NC(=O)Cc1cccs1)=C\c1ccco1 | 2 | -1 | 0 | 4 | 1 | / | /
CC(C)Oc1ccc(C(=O)OCC(=O)c2ccc[nH]2)cc1 | 3 | -1 | 1 | 10 | 1 | / | /
Cc1nc2ccc(NC(=O)c3cccs3)cc2s1 | 3 | 0 | 0 | 8 | 7.4* | 9.3* | 4.7*
Cc1ccc(S(=O)(=O)N2CCN(c3nc(CN4CCCC4)nc4sc(C)c(C)c34)CC2)cc1 | 1 | -1 | 1 | -1 | -2 | / | /
SMILES | hcDAF12 agonist | ssDAF-12 act | DAX1 inh-1 | hgDAF-12 ag | DAX1 inh-2 | DAX1 conf | SF1 AF2mut Luc
S=C(Nc1ccccc1)Nc1ccc2cn[nH]c2c1 | 2 | 0 | 3 | 5 | 1 | / | /
COc1ccc(C(=O)Nc2nnc(Cc3ccc(OC)c(OC)c3)s2)c(OC)c1 | -2 | -2 | -1 | 0 | -2 | / | /
O=C(Cc1ccc(Br)cc1)NC1CCCCC1 | 1 | -2 | 1 | 0 | 0 | / | /
O=C1NCCN/C1=C\C(=O)c1ccccc1 | -1 | 0 | 1 | 6 | 1 | / | /
CCC(=O)Nc1ccc(-c2nnc(-c3ccccc3)o2)cc1 | 2 | 1 | 2 | 10* | 4.5* | 14* | 4.5*
O=[N+]([O-])c1ccc(F)cc1OCc1nc(-c2cccs2)no1 | 6.1* | 1.1* | 4 | 12* | 6.9* | 8.7* | 4.8*
COc1cc(C(=O)N/N=C(\C)c2ccccn2)cc(OC)c1OC | 1 | 0 | -2 | -5 | 8.3* | -1 | 0
CCC(C)NC(=O)Cn1cc(S(=O)(=O)N2CCCC2)c(S(=O)(=O)N2CCCC2)c1 (stereo unspecified) | -2 | -1 | 1 | 3 | 0 | / | /
O=C(/C=C/c1ccc(S(=O)(=O)N2CCOCC2)cc1)NCc1ccccc1F | 0 | -1 | 0 | -3 | 5.0* | 0 | 1
Nc1ncnc(Nc2ccc(F)cc2)n1 | -2 | -2 | -1 | 0 | 0 | / | /
O=C(CN[C@@H](Cc1c[nH]c2ccccc12)C(=O)NCCc1c[nH]c2ccccc12)NC1CCCCC1 | 4 | -1 | / | 0 | / | / | /
CCc1ccc(C(=O)Nc2nc(C)cs2)s1 | 4 | 0 | -1 | 11* | 16* | 9.9* | 6.1*
COc1ccc(Cc2nc3ccc(C(=O)N4CCOCC4)cc3o2)cc1 | 4 | 0 | 2 | 10 | 5.4* | 7.4* | 3.8*
CCN1CCN(c2ccc(NC(=O)c3ccc4c(c3)OCCO4)cc2C)CC1 | 4 | 0 | 3 | 11* | 7.9* | 11* | 5.2*
O=C1N/C(=N/O)S/C1=C/c1cccnc1 | 0 | -2 | 3 | -2 | 1 | / | /
COc1cc2nn(-c3ccccc3N)nc2cc1OC | 3 | 0 | 3 | 11* | 4.7* | 6.7* | 4.8*
O=C(COc1ccc(Br)cc1Cl)NC(=S)Nc1ccccn1 | 5 | 0 | 5.2* | 3 | 4.8* | 16* | 3.0*
Cc1ccc(NC(=O)COc2ccc3c(c2)OCO3)c(Cl)c1 | 3 | -1 | 1 | 13* | 5.0* | 9.2* | 4.3*
CCCNC(=O)c1cc(-c2ccc(OC)cc2)on1 | 5 | -1 | 1 | 10 | 2 | / | /
